KB-3-1 cytotox = kills parental KB-3-1 adenocarcinoma cells. 400,000 compounds, 1.4% hits. Potency, µM (top dose mostly 46.1 µM), most hits filed as cytotoxic. KB-3-1 viability, CellTiter-Glo ATP luminescence, 72 h; also: nearly all actives have a fitted effect of over 60% in size
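72 h, 37 °C compound treatment of KB-3-1 parental cells; CellTiter-Glo added, 10 min, luminescence read. Data corrected against DMSO-only plates and normalized before curve fitting.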
MCF10A rerep = induces DNA re-replication in MCF 10a normal breast cells | Potency, µM (doses to about 46.1 µM), hits mostly activators | AID 624296 | MCF 10A DNA re-replication, Hoechst nuclear intensity, 48 h | 350,000 compounds, 2.9% hits; also: nearly all actives have a fitted effect of over 50% in size
TSG101-PTAP inh = blocks PTAP/TSG101 interaction to inhibit HIV-1 budding; Fluorescence polarization, FITC-PTAP peptide / Tsg101 binding; 340,000 tested, under 10 active; Potency, µM (series often up to 115 µM), hits mostly inhibitors; Q99816; active = well fitted inhibition curve with a large enough effect in the main read-out, with a control signal flat, not every such curve was filed as active; inconclusive = small, poorly fitted or top-dose-only effect, or effect the other way, or a change in a side signal; inactive = no such curve, though single readings can be large or run the other way
Target sequence (Q99816 whole entry, looked up): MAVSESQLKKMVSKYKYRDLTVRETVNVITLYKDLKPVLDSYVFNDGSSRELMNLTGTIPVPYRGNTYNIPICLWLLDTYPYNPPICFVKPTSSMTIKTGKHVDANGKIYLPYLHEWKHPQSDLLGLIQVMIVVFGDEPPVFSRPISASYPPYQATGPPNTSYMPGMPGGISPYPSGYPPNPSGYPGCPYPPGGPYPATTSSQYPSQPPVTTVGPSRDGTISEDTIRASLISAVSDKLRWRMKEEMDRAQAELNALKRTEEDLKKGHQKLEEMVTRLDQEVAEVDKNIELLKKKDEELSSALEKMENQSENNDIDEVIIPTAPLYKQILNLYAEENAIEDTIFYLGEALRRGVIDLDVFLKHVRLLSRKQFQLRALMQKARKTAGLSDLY
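Tsg101 binding domain (10 uM final) was mixed with compound and a FITC-labeled PTAP peptide (50 nM final) in HEPES pH 7.5 buffer with NaCl, Tween 20, EDTA and TCEP; fluorescence polarization was read after 20 min at r.t.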
KB-V1 cytotox = kills drug-selected multidrug resistant KB-V1 cells; Potency, µM (highest dose often 46.1 µM), usual class: cytotoxic; 400,000 compounds, 3.4% hits; KB-V1 MDR cells viability, CellTiter-Glo, 72 h; also: nearly all actives have a fitted effect of over 60% in size
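Cells of the MDR subline KB-V1 are plated, dosed with compound at multiple concentrations, and incubated 72 h at 37 degrees C; CellTiter-Glo is then added and luminescence read after 10 min.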
SW480 rereplic = inducers of DNA re-replication in SW480 colon cancer cells | 340,000 compounds, 1.8% hits | SW480 DNA re-replication, Hoechst DNA content imaging, 48 h | Potency, µM (top dose mostly 46.1 µM), hits mostly activators | AID 624297; also: nearly all actives have a fitted effect of over 55% in size
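Image-based DNA-content assay: after two days of treatment, nuclei were labelled with the DNA dye Hoechst and imaged, and hits were compounds raising the count of nuclei showing high fluorescence intensity.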
PINK1 expr mod = modulators of PINK1 expression; PINK1 immunofluorescence, high-content cytometry, 24 h; Potency, µM (series often up to 76.6 µM), usual class: activators; 410,000 compounds, 0.2% hits; AID 624263; active = well fitted activation curve with a large enough effect; inconclusive = small, poorly fitted or top-dose-only effect; cell line not stated here; also: nearly all actives have a fitted effect of over 65% in size
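Cells are seeded, rested 12 hours, then given compound at five concentrations or DMSO for 24 hours. After fixation, blocking and antibody staining, PINK1 amount and mitochondrial localization are scored; CCCP serves as control.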
Numbers stand for hits. Rows were chosen to be rich in hits. Some 6.8% of all compounds tested hit in one or more screens of this group. Unless noted, calls follow the shape of the dose curve; as a rule, active = well fitted curve in the direction sought with a large enough effect; inconclusive = small, poorly fitted or top-dose-only effect, or another doubt; inactive = no such curve, though single readings can be large; an effect the other way counts as inactive or inconclusive.

Screening Cc1cc(NS(=O)(=O)c2ccc(N)cc2)no1 returned KB-3-1 cytotox inactive, MCF10A rerep inconclusive, TSG101-PTAP inh inactive, KB-V1 cytotox inactive, SW480 rereplic inactive and PINK1 expr mod inactive.
Screening COC(=O)N1CCC2(CCCN(C)C2)CC1 returned PINK1 expr mod inactive.
Screening CC1CC(Cl)CCC1C(=O)OC(C)(C)C (stereo not drawn) returned PINK1 expr mod inactive.
For COCCOC(=O)c1c(C)n(C)c2ccc(OC(=O)N(C)C)cc12 the results were KB-3-1 cytotox inactive, MCF10A rerep inactive, TSG101-PTAP inh inactive, KB-V1 cytotox inactive, SW480 rereplic inactive and PINK1 expr mod 5.6µM.
`Oc1ccc(Cl)cc1Cc1cc(Cl)ccc1O` gave KB-3-1 cytotox inactive, MCF10A rerep 5.17µM, TSG101-PTAP inh inactive, KB-V1 cytotox inconclusive, SW480 rereplic inconclusive and PINK1 expr mod inconclusive.
`CN(C)C(=O)Oc1ccc(-c2cn3cc(Cl)ccc3n2)cc1` gave KB-3-1 cytotox inactive, MCF10A rerep inactive, TSG101-PTAP inh inactive, KB-V1 cytotox 4.11µM, SW480 rereplic inactive and PINK1 expr mod inactive.
CCCSc1ccc2nc(NC(=O)OC)[nH]c2c1 was read as KB-3-1 cytotox 1.2µM, MCF10A rerep 0.73µM, TSG101-PTAP inh inactive, KB-V1 cytotox 1.6µM, SW480 rereplic 0.82µM and PINK1 expr mod inactive.
`CC(=O)NCCc1c[nH]c2ccccc12` gave KB-3-1 cytotox inactive, MCF10A rerep inactive, TSG101-PTAP inh inactive, KB-V1 cytotox inactive, SW480 rereplic inactive and PINK1 expr mod inactive.
`CCS(=O)(=O)N1CCN(C2CCC(C)CC2)CC1` (stereo not drawn) gave KB-3-1 cytotox inactive, MCF10A rerep inactive, TSG101-PTAP inh inactive, KB-V1 cytotox inactive and SW480 rereplic inconclusive.
CC(=O)OC1C(=O)OCC23CCC4(C)OC4C2OC2CC(OC(=O)C=CC=CC(=O)OCCC1C)C3(C)C21CO1 (stereo not drawn) was read as KB-3-1 cytotox 0.184µM, MCF10A rerep inactive, TSG101-PTAP inh inactive, KB-V1 cytotox 0.366µM, SW480 rereplic inconclusive and PINK1 expr mod inactive.
Screening CCOC(=O)[C@]12Cc3cc(C)ccc3[C@H]1N(C(C)C)C(=O)c1ccccc12 returned KB-3-1 cytotox 4.1µM, KB-V1 cytotox inactive and PINK1 expr mod inactive.
`O=C(CN1CC=C(c2ccccc2)CC1)Nc1cc(Cl)ccc1Cl` gave KB-3-1 cytotox inactive, MCF10A rerep 18.4µM, TSG101-PTAP inh inactive, KB-V1 cytotox inconclusive, SW480 rereplic inactive and PINK1 expr mod inactive.
O=C1CCCC2C3CC(CN12)C1CCCCN1C3 (stereo not drawn) was read as PINK1 expr mod inactive.
O=C(c1cc(C(=O)NCc2ccccc2)c(=O)n(Cc2ccccc2)c1)c1cc(Br)ccc1O was read as KB-3-1 cytotox inconclusive, MCF10A rerep inactive, TSG101-PTAP inh inactive, KB-V1 cytotox 2.31µM, SW480 rereplic inconclusive and PINK1 expr mod inactive.
For COc1cc(C=C2C(=O)NC(=O)NC2=O)ccc1OCc1ccc([N+](=O)[O-])cc1 the results were KB-3-1 cytotox inactive, MCF10A rerep inactive, TSG101-PTAP inh inactive, KB-V1 cytotox inactive, SW480 rereplic inactive and PINK1 expr mod inactive.
For Cc1ccc(/C=C2\C(=O)NC(=S)N(c3ccccc3F)C2=O)s1 the results were KB-3-1 cytotox inconclusive, MCF10A rerep 5.8µM, TSG101-PTAP inh inactive, KB-V1 cytotox inactive, SW480 rereplic inconclusive and PINK1 expr mod inactive.
For Cn1c(=O)oc2cc(S(=O)(=O)N3CCCc4ccccc43)ccc21 the results were KB-3-1 cytotox inconclusive, MCF10A rerep 2.59µM, TSG101-PTAP inh inactive, KB-V1 cytotox inactive, SW480 rereplic inconclusive and PINK1 expr mod inactive.
For CC1CCN2c3nc4ccccn4c(=O)c3CC3(C(=O)N(C)C(=O)N(C)C3=O)C2C1 (stereo not drawn) the results were KB-3-1 cytotox inactive, MCF10A rerep inactive, TSG101-PTAP inh inactive, KB-V1 cytotox 7.31µM, SW480 rereplic inactive and PINK1 expr mod inactive.
`CCOC(=O)[C@]12Cc3c(cc(OC)c(OC)c3OC)[C@H]1N(C(C)C)C(=O)c1ccccc12` gave KB-3-1 cytotox 13µM, KB-V1 cytotox 8.2µM and PINK1 expr mod inactive.
Screening O=C(Nc1ccccc1)Oc1ccccc1 returned KB-3-1 cytotox inactive, MCF10A rerep inactive, TSG101-PTAP inh inactive, KB-V1 cytotox inconclusive, SW480 rereplic inactive and PINK1 expr mod inconclusive.
For COc1cc(/C=C(/C)[N+](=O)[O-])ccc1OCc1ccccc1Cl the results were KB-3-1 cytotox inconclusive, MCF10A rerep 3.66µM, TSG101-PTAP inh inactive, KB-V1 cytotox inconclusive, SW480 rereplic 3.26µM and PINK1 expr mod inactive.
OC(COCc1ccc(Cl)cc1)CN1CC=C(c2ccccc2)CC1 (stereo not drawn) was read as KB-3-1 cytotox inconclusive, MCF10A rerep 14.6µM, TSG101-PTAP inh inactive, KB-V1 cytotox inconclusive, SW480 rereplic inactive and PINK1 expr mod inactive.
`CCOP(=O)(OCC)c1nc(-c2ccc(Cl)cc2)oc1NCc1ccccc1` gave KB-3-1 cytotox inactive, MCF10A rerep inactive, TSG101-PTAP inh inactive, KB-V1 cytotox inconclusive, SW480 rereplic inactive and PINK1 expr mod inactive.
Screening CC(C)[C@H]1C(=O)O[C@H](C(C)C)C(=O)N(C)[C@@H](C(C)C)C(=O)O[C@H](C(C)C)C(=O)N(C)[C@@H](C(C)C)C(=O)O[C@H](C(C)C)C(=O)N1C returned KB-3-1 cytotox 5.8µM, MCF10A rerep inconclusive, TSG101-PTAP inh inactive, KB-V1 cytotox inconclusive, SW480 rereplic inactive and PINK1 expr mod inconclusive.
`O=C(O)c1ccccc1O` gave KB-3-1 cytotox inactive, MCF10A rerep inactive, TSG101-PTAP inh inactive, KB-V1 cytotox inactive, SW480 rereplic inconclusive and PINK1 expr mod inactive.
Screening CCOC(=O)[C@]12Cc3cc(C)ccc3[C@H]1N(Cc1ccccc1)C(=O)c1cc(F)c(F)cc12 returned KB-3-1 cytotox 3.3µM, KB-V1 cytotox inactive and PINK1 expr mod inactive.
CCOc1cccc(CNCCc2c(C)[nH]c3ccc(OC(F)(F)F)cc23)c1O was read as KB-3-1 cytotox inactive, MCF10A rerep inconclusive, TSG101-PTAP inh inactive, KB-V1 cytotox 23µM, SW480 rereplic inconclusive and PINK1 expr mod inactive.
O=C(c1cc2c(s1)-c1ccccc1OC2)N1CCC2(CC1)OCCO2 was read as KB-3-1 cytotox inactive, MCF10A rerep inconclusive, KB-V1 cytotox 13µM, SW480 rereplic inconclusive and PINK1 expr mod inactive.

From PubChem BioAssay
